Measured values as given in PubChem BioAssay AID1159580 (chemical genetic matrix, 2015).
“And” between values parts separate entries of the source, which are not always exact repeats. Equal values may be shown once. The campaign covered roughly 5,500 compounds. About 2,000 (36%) were called active. Inconclusive results (about 18%) are left out. No stated cut-off is given here; in the data, active means normalized growth mostly below about 0.91 (no sharp cut-off); inconclusive means no clear call, values can overlap the other calls; inactive means mostly above about 0.92. Some of the results follow.

Experiment: chemical genetic growth profiling, strain panel (AID 1159580);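 further: tested at 20 µM; growth read once vehicle control cultures reached saturation at 30 °C; 1 = growth at the plate median or of vehicle wells; lower values mean less growth of the strain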
Conditions: S. cerevisiae deletion strains, growth OD

Measured: normalized growth

Nc1c2ccccc2nc2ccccc12 (tested in a mixture with another compound)
inactive: locus YBR021W, strain FUR4, active compounds read low 0.985 | locus YBR171W, strain sec66, active compounds read low 0.964 | locus YBR229C, strain ROT2, active compounds read low 0.976 | locus YDL185W, strain tfp1, active compounds read low 0.998 | locus YDR001C, strain nth1, active compounds read low 0.956 | locus YDR334W, strain swr1, active compounds read low 0.943 | locus YER110C, active compounds read low 0.996 | locus YGL167C, strain pmr1, active compounds read low 0.927 | locus YJL129C, strain trk1, active compounds read low 1.02 | locus YJL134W, strain LCB3, active compounds read low 0.982 | locus YJL168C, strain set2, active compounds read low 0.946
active: locus YAL013W, strain DEP1, active compounds read low 0.822 | locus YAL021C, strain ccr4, active compounds read low 0.67 | locus YAL026C, strain drs2, active compounds read low 0.541 | locus YAL030W, strain snc1, active compounds read low 0.679 | locus YBL061C, strain skt5, active compounds read low 0.795 | locus YBR009C, strain hhf1, active compounds read low 0.495 | locus YBR023C, strain chs3, active compounds read low 0.751 | locus YBR231C, strain swc5, active compounds read low 0.677 | locus YBR279W, strain paf1, active compounds read low 0.555 | locus YCL011C, strain gbp2, active compounds read low 0.704 | locus YCL016C, strain dcc1, active compounds read low 0.467 | locus YCL029C, strain bik1, active compounds read low 0.485 | locus YCL061C, strain MRC1, active compounds read low 0.842 | locus YCL069W, strain vba3, active compounds read low 0.777 | locus YCR088W, strain abp1, active compounds read low 0.682 | locus YDL005C, strain med2, active compounds read low 0.801 | locus YDL035C, strain GPR1, active compounds read low 0.507 | locus YDL040C, strain nat1, active compounds read low 0.875 | locus YDL074C, strain BRE1, active compounds read low 0.498 | locus YDL101C, strain DUN1, active compounds read low 0.76 | locus YDL134C, strain PPH21, active compounds read low 0.629 | locus YDL192W, strain arf1, active compounds read low 0.691 | locus YDR069C, strain doa4, active compounds read low 0.519 | locus YDR101C, strain arx1, active compounds read low 0.593 | locus YDR137W, strain rgp1, active compounds read low 0.572 | locus YDR150W, strain NUM1, active compounds read low 0.883 | locus YDR159W, strain sac3, active compounds read low 0.773 | locus YDR162C, strain NBP2, active compounds read low 0.718 | locus YDR297W, strain sur2, active compounds read low 0.749 | locus YDR318W, strain mcm21, active compounds read low 0.655 | locus YDR335W, strain msn5, active compounds read low 0.807 | locus YDR388W, active compounds read low 0.406 | locus YDR392W, strain spt3, active compounds read low 0.6 | locus YDR502C, strain sam2, active compounds read low 0.606 | locus YEL003W, strain gim4, active compounds read low 0.665 | locus YEL037C, strain rad23, active compounds read low 0.763 | locus YEL061C, strain CIN8 (second series), active compounds read low 0.887 | locus YEL061C, strain CIN8, active compounds read low 0.838 | locus YER015W, strain faa2, active compounds read low 0.821 | locus YER016W, strain bim1, active compounds read low 0.686 | locus YER111C, strain swi4, active compounds read low 0.904 | locus YER155C, strain BEM2 (second series), active compounds read low 0.774 | locus YER155C, strain BEM2, active compounds read low 0.89 | locus YER167W, strain BCK2, active compounds read low 0.58 | locus YFR010W, strain ubp6, active compounds read low 0.627 | locus YGL078C, strain dbp3, active compounds read low 0.778 | locus YGL086W, strain mad1, active compounds read low 0.618 | locus YGL173C, strain kem1, active compounds read low 0.656 | locus YGL227W, strain vid30, active compounds read low 0.836 | locus YGL240W, strain doc1, active compounds read low 0.874 | locus YGL248W, strain PDE1, active compounds read low 0.559 | locus YGL253W, strain hxk2, active compounds read low 0.582 | locus YGR078C, strain PAC10, active compounds read low 0.703 | locus YGR135W, strain pre9, active compounds read low 0.704 | locus YGR229C, strain SMI1, active compounds read low 0.68 | locus YGR252W, strain gcn5, active compounds read low 0.461 | locus YHR013C, strain ard1, active compounds read low 0.494 | locus YHR027C, strain rpn1, active compounds read low 0.853 | locus YHR030C, strain SLT2, active compounds read low 0.749 and 0.474 | locus YHR079C, strain IRE1 (second series), active compounds read low 0.531 | locus YHR079C, strain IRE1, active compounds read low 0.484 | locus YHR129C, strain ARP1, active compounds read low 0.781 | locus YHR142W, strain chs7, active compounds read low 0.729 | locus YHR200W, strain rpn10, active compounds read low 0.735 | locus YIL066C, strain RNR3, active compounds read low 0.775 | locus YIL073C, strain SPO22, active compounds read low 0.535 | locus YIL125W, strain kgd1, active compounds read low 0.9 | locus YIR030C, strain dcg1, active compounds read low 0.575 | locus YJL092W, strain hpr5, active compounds read low 0.802 | locus YJL095W, strain BCK1 (second series), active compounds read low 0.766 | locus YJL095W, strain BCK1, active compounds read low 0.474 and 0.436 | locus YJL115W, strain asf1, active compounds read low 0.849 | locus YJL154C, strain vps35, active compounds read low 0.859 | locus YJL164C, strain tpk1, active compounds read low 0.562 | locus YJL166W, strain qcr8, active compounds read low 0.693 | locus YJL187C, strain SWE1 (second series), active compounds read low 0.565 | locus YJL187C, strain SWE1, active compounds read low 0.813 | locus YJR043C, strain POL32, active compounds read low 0.686 | locus YJR066W, strain TOR1, active compounds read low 0.397 | locus YJR075W, strain HOC1, active compounds read low 0.505
